Experimental data published in the supplement of paper PMC11732987, “Enantioselective OTUD7B fragment discovery through chemoproteomics screening and high-throughput optimisation” (Communications Chemistry, 2025).

Columns and labels:
Experiment in all cases: log2 ratio of Biotin-Ahx-Ub-VS probe labelling (fragment/DMSO); higher = less target engagement (more negative = stronger competition), active = hit call of the paper (q ≤ 0.05, log2 ratio ≤ -1)
Conditions in all cases: compound concentration: 200 uM; treatment time: 3 h
[1] = biological target: USP34 (UniProt Q70CQ2)
Procedure, shortened: (§1)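 Triplicate samples of HEK293T lysate, 495 µg each, received fragment at 200 µM or vehicle for 3 h, followed by Biotin-Ahx-Ub-VS (0.5 µM final) for 1 h. After NeutrAvidin enrichment of labelled DUBs and LysC/trypsin digestion, peptides were run by diaPASEF LC-MS/MS. The values are average log2 fragment/vehicle ratios from global-median-normalised Spectronaut label-free quantities, tested by unpaired t-test on proteins having ≥2 unique peptides.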

[2] = biological target: T1, USP36 (UniProt Q9P275)
T1 sequence (whole entry): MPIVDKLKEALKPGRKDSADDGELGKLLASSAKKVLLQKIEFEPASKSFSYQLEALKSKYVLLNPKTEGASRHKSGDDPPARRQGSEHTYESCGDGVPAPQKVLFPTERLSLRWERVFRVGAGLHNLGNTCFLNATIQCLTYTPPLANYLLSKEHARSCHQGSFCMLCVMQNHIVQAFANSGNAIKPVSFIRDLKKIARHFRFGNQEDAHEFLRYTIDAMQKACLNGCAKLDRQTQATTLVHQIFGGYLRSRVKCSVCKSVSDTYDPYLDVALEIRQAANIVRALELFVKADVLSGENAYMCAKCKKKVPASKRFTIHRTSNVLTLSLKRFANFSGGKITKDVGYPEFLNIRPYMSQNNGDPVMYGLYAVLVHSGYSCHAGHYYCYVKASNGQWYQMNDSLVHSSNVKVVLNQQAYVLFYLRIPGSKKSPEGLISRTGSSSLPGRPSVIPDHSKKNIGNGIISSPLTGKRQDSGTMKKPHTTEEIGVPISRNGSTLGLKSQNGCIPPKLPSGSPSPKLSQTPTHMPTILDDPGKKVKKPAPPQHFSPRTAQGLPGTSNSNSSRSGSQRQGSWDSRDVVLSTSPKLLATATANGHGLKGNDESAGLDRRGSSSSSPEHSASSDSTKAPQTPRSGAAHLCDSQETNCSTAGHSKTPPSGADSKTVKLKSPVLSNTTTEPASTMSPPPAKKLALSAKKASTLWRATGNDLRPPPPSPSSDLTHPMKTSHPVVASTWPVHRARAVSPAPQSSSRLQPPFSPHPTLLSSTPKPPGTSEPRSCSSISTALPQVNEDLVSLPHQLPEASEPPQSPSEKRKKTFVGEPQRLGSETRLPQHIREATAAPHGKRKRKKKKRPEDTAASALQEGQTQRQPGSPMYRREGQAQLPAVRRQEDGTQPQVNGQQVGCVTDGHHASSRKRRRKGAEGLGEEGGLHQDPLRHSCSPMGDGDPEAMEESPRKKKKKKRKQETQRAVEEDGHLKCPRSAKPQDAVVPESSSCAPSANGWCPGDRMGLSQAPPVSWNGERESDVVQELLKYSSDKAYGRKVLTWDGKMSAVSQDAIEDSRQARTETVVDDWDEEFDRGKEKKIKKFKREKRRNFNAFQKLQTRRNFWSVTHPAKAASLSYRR
Procedure, shortened: as §1

[3] = biological target: T2, USP38 (UniProt Q8NB14)
T2 sequence (whole entry): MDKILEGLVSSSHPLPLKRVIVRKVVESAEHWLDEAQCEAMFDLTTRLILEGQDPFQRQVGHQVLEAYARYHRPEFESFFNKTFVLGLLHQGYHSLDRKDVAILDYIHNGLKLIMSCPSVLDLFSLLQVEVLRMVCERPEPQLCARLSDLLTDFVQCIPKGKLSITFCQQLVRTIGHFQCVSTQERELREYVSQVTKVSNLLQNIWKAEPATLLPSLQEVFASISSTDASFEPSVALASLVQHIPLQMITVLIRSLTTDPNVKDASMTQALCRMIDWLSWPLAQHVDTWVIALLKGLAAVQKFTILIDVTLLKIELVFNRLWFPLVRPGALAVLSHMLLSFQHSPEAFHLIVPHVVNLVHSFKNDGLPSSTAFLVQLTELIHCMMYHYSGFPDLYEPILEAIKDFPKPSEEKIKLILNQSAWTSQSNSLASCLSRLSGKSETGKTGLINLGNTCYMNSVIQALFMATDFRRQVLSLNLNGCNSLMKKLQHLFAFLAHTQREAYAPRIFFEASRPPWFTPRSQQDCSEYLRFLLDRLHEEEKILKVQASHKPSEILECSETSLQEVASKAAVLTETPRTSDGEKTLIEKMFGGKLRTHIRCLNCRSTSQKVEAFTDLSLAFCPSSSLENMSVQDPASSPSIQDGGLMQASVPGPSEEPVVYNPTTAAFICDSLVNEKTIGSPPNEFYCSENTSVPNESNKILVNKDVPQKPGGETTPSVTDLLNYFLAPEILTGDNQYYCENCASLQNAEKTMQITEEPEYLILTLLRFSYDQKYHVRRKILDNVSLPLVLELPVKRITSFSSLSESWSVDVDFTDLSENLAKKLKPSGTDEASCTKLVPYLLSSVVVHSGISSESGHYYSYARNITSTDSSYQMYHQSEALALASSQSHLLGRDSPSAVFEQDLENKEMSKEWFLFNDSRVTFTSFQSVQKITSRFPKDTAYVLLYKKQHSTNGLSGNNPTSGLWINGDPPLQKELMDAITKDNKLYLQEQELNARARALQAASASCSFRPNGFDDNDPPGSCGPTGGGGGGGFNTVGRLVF
Procedure, shortened: as §1

[4] = biological target: T3, USP39 (UniProt Q53GS9)
T3 sequence (whole entry): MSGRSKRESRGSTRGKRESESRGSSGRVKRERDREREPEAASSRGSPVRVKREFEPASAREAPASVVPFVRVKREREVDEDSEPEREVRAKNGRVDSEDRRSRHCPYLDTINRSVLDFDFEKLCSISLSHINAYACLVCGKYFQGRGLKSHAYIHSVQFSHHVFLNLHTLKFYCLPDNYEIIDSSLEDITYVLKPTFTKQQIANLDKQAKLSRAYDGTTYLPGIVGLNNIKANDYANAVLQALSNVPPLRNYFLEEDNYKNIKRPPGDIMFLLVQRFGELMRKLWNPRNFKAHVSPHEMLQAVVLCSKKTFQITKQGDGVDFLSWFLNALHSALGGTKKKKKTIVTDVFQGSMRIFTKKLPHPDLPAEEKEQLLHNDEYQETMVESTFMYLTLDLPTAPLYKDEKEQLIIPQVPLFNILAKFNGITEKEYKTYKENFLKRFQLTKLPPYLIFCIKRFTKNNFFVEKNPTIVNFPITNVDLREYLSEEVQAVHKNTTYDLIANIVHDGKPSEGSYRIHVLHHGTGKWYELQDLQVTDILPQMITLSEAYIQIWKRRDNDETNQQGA
Procedure, shortened: as §1

[5] = biological target: T4, USP4 (UniProt Q13107)
T4 sequence (whole entry): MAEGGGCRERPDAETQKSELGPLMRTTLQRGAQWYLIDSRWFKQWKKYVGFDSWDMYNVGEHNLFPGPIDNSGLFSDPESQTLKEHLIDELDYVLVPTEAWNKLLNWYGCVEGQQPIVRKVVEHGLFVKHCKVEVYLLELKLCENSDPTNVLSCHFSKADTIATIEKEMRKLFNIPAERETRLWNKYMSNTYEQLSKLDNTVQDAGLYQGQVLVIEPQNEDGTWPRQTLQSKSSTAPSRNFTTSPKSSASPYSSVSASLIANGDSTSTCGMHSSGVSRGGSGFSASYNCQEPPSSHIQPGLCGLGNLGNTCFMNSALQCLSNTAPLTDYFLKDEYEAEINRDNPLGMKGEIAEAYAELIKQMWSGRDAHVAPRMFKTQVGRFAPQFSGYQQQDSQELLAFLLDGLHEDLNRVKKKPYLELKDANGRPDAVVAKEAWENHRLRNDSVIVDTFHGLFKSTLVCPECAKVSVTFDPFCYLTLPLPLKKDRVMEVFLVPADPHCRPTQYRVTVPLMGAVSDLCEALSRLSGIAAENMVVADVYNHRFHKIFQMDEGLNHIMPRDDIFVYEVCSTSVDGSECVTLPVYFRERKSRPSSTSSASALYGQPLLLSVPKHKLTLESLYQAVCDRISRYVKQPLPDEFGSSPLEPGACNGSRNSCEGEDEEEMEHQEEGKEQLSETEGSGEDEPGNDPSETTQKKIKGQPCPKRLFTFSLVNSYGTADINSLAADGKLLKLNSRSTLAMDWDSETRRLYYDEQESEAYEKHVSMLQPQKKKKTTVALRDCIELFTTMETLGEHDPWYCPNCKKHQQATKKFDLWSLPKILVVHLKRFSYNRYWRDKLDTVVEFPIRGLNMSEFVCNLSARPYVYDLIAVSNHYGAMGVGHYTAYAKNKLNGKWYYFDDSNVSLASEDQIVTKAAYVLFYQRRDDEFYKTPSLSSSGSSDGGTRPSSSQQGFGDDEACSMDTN
Procedure, shortened: as §1

Measured: log2 ratio of Biotin-Ahx-Ub-VS probe labelling

Chain of USP34 (Q70CQ2 whole entry, the tested form may be a part): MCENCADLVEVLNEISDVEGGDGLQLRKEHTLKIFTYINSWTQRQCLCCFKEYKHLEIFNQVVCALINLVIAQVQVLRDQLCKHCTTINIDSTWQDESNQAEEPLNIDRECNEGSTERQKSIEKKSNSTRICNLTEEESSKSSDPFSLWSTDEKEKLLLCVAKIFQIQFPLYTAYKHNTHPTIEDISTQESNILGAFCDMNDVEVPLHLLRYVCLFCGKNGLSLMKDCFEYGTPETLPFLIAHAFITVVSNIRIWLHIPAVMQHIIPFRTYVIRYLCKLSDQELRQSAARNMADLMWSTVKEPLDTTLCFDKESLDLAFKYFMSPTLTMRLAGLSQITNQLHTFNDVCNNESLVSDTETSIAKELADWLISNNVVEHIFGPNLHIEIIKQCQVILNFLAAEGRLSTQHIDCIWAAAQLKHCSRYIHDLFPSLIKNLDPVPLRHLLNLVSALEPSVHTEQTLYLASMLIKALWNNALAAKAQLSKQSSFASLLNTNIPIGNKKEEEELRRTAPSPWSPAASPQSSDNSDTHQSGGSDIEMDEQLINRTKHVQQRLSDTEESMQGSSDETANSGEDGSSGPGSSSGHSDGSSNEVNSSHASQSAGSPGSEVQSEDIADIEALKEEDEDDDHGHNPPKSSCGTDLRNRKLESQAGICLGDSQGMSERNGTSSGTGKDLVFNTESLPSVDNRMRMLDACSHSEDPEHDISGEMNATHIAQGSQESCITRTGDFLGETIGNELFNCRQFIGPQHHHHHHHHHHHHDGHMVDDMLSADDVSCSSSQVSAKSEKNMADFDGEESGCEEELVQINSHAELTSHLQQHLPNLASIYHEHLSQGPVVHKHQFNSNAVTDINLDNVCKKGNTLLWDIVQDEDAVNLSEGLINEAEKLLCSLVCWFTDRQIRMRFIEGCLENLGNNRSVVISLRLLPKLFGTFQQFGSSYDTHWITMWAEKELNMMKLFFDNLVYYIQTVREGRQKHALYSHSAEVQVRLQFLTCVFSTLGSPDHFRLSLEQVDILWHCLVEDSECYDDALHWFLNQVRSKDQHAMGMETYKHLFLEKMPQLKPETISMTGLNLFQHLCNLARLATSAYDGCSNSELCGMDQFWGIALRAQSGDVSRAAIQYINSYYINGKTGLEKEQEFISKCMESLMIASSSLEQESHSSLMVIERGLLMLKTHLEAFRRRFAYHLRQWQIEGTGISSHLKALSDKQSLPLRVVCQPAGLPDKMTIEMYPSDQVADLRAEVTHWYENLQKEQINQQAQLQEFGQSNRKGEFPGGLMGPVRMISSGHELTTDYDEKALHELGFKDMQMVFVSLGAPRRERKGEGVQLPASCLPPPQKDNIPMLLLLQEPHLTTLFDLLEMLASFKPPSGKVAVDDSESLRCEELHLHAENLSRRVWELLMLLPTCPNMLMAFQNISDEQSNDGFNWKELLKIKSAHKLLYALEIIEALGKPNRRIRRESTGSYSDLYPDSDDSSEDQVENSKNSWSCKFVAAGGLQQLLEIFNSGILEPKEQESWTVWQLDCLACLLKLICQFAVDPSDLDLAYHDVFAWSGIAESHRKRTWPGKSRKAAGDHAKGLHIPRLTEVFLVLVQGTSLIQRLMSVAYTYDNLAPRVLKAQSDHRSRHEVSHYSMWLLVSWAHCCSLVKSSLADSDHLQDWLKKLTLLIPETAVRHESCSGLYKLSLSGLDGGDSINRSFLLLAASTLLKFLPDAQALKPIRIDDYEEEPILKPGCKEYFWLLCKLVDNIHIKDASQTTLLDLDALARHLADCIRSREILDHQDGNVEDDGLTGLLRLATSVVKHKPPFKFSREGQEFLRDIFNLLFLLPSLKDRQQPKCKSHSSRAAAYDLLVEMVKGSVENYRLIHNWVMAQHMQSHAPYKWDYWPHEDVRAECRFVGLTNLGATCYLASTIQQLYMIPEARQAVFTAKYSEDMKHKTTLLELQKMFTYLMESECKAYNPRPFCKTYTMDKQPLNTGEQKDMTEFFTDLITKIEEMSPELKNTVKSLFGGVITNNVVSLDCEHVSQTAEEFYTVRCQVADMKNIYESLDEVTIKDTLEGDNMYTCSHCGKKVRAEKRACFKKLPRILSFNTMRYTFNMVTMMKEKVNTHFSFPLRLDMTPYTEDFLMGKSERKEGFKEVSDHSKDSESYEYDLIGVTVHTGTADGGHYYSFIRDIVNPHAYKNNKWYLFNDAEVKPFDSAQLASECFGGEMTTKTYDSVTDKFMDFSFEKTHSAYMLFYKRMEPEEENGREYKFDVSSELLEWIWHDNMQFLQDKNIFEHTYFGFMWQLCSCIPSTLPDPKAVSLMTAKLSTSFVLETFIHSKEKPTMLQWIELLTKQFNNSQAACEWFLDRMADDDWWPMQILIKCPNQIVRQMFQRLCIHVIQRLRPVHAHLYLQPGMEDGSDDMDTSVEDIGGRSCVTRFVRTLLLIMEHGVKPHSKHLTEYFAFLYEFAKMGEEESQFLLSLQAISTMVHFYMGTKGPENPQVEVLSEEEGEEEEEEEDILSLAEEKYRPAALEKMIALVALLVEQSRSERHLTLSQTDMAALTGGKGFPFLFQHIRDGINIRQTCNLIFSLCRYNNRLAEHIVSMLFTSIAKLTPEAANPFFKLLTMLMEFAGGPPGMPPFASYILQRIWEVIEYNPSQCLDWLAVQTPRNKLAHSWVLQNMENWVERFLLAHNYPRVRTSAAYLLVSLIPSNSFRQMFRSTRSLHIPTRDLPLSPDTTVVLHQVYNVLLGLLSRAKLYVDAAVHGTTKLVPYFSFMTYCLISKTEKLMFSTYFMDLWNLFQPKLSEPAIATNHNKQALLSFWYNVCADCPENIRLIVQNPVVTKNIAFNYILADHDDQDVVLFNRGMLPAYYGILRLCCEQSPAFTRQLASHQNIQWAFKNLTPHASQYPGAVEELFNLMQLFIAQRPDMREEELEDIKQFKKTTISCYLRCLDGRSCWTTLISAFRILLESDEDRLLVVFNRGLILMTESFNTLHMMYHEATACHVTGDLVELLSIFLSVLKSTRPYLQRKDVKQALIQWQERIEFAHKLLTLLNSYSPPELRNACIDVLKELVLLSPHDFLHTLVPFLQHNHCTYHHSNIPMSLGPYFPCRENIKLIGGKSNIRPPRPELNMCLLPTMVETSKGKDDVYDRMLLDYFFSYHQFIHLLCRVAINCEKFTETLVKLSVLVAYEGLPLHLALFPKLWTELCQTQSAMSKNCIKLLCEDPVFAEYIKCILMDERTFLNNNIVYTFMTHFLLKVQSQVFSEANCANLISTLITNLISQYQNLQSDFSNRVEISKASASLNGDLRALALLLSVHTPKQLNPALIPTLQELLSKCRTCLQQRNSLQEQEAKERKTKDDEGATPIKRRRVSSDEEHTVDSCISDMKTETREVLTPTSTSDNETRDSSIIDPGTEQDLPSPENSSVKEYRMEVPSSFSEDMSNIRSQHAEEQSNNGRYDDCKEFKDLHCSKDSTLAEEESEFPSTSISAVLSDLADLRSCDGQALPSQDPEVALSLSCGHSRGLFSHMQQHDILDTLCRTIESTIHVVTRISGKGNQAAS

CC(NC(=O)CCl)c1cccc(Cl)c1 (stereo not given)
inactive: [1] -0.653 | [2] -0.283 | [3] -0.175 | [4] -0.294 | [5] -0.239
